Measurements published in PubChem BioAssay (NCI).
This is part of a sample that, as a whole, favours compounds with a hit. Of some 79,000 tested, about 15% had one in any assay. A number with no mark means an inactive call. Activity calls are given as the source filed them. Rule as the data show it: active = growth inhibition above about 70%; inactive = the rest.

Tests used:
[1] = NCI Yeast Anticancer Drug Screen. Data for the rad50 strain (AID 155);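 also: 0% = growth of vehicle-only cultures of the same strain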; settings: S. cerevisiae rad50 strain growth inhibition, stronger effect = higher value
Procedure, shortened: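 Compounds were tested on a yeast strain with an engineered DNA damage repair alteration; the reported value is growth inhibition normalised to vehicle treatment.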

[2] = NCI Yeast Anticancer Drug Screen. Data for the mec2-1 strain (AID 157); settings: S. cerevisiae mec2-1 strain, stronger effect = higher value
Procedure, shortened: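 Vehicle-treated cultures served as reference for growth inhibition of compound-exposed mec2-1 yeast.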

[3] = NCI Yeast Anticancer Drug Screen. Data for the sgs1 mgt1 strain (AID 161);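 also: 0% = growth of cultures given vehicle only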; settings: S. cerevisiae sgs1 mgt1 strain, stronger effect = higher value
Procedure, shortened: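 Test agents were incubated with a DNA-repair-mutant yeast strain. Growth was then read and compared against vehicle-treated controls.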

[4] = NCI Yeast Anticancer Drug Screen. Data for the cln2 rad14 strain (AID 165);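 also: 0% = growth equal to vehicle treated cultures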; settings: S. cerevisiae cln2 rad14 strain, stronger effect = higher value
Procedure, shortened: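 Each compound was tested on cln2 rad14 yeast. Inhibition of growth was calculated against vehicle-exposed controls.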

[5] = NCI Yeast Anticancer Drug Screen. Data for the bub3 strain (AID 167); settings: S. cerevisiae bub3 mutant strain, stronger effect = higher value
Procedure, shortened: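 Growth of a checkpoint-deficient yeast mutant is measured after compound exposure. Values represent inhibition relative to vehicle.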

[6] = NCI Yeast Anticancer Drug Screen. Data for the mlh1 rad18 strain (AID 175); settings: S. cerevisiae mlh1 rad18 strain growth inhibition, stronger effect = higher value
Procedure, shortened: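 Vehicle-treated cultures served as the reference for growth inhibition in a yeast strain carrying DNA damage repair alterations exposed to each compound.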

[7] = at 5.0 µM (retest, dose inferred, filed as 0.5)
[8] = at 50.0 µM (retest, dose inferred, filed as 5.0)

CCOC(=O)c1ccc(N=Cc2ccc(N(CCCl)CCCl)cc2C)cc1
growth inhibition [1, 7]: -4%
growth inhibition [1, 8]: 15%
growth inhibition ([1]; at 50.0 µM): 49.5%
growth inhibition [2, 7]: 13%
growth inhibition [2, 8]: 22%
growth inhibition ([2]; at 50.0 µM): 16.4%
growth inhibition [3, 7]: 14%
growth inhibition [3, 8]: 39%
growth inhibition ([3]; at 50.0 µM): 67.7%
growth inhibition [4, 7]: -8%
growth inhibition [4, 8]: -15%
growth inhibition ([4]; at 50.0 µM): 5.3%
growth inhibition [5, 7]: -6%
growth inhibition [5, 8]: 2%
growth inhibition ([5]; at 50.0 µM): 17.2%
growth inhibition [6, 7]: 25%
growth inhibition [6, 8]: 73% (active)
growth inhibition ([6]; at 50.0 µM): 37.9%

CC(C)=N.[C-]#[O+].[C-]#[O+].[C-]#[O+].[C-]#[O+].[C-]#[O+].[W]
growth inhibition [1, 7]: 30%
growth inhibition [1, 8]: 34%
growth inhibition ([1]; at 50.0 µM): -7.35%
growth inhibition [2, 7]: 15%
growth inhibition [2, 8]: 35%
growth inhibition ([2]; at 50.0 µM): -2.45%
growth inhibition [3, 7]: 26%
growth inhibition [3, 8]: 34%
growth inhibition ([3]; at 50.0 µM): -11.8%
growth inhibition [4, 7]: 36%
growth inhibition [4, 8]: 31%
growth inhibition ([4]; at 50.0 µM): 0.7%
growth inhibition [5, 7]: 36%
growth inhibition [5, 8]: 47%
growth inhibition ([5]; at 50.0 µM): 64.5%
growth inhibition [6, 7]: 45%
growth inhibition [6, 8]: 43%
growth inhibition ([6]; at 50.0 µM): -13.1%

[Cl][Hg][c]1ccc2ccccc2c1
growth inhibition [1, 7]: 99% (active)
growth inhibition [1, 8]: 98% (active)
growth inhibition ([1]; at 50.0 µM): 85.8% (active)
growth inhibition [2, 7]: 100% (active)
growth inhibition [2, 8]: 97% (active)
growth inhibition ([2]; at 50.0 µM): 89.5% (active)
growth inhibition [3, 7]: 100% (active)
growth inhibition [3, 8]: 98% (active)
growth inhibition ([3]; at 50.0 µM): 90.9% (active)
growth inhibition [4, 7]: 100% (active)
growth inhibition [4, 8]: 97% (active)
growth inhibition ([4]; at 50.0 µM): 89.3% (active)
growth inhibition [5, 7]: 99% (active)
growth inhibition [5, 8]: 97% (active)
growth inhibition ([5]; at 50.0 µM): 88.1% (active)
growth inhibition [6, 7]: 100% (active)
growth inhibition [6, 8]: 97% (active)

CC(=O)[O][Hg][c]1c(C)c(C)cc(C)c1C
growth inhibition [1, 7]: 99% (active)
growth inhibition [1, 8]: 96% (active)
growth inhibition ([1]; at 50.0 µM): 90.1% (active)
growth inhibition [2, 7]: 100% (active)
growth inhibition [2, 8]: 98% (active)
growth inhibition ([2]; at 50.0 µM): 91.2% (active)
growth inhibition [3, 7]: 99% (active)
growth inhibition [3, 8]: 98% (active)
growth inhibition ([3]; at 50.0 µM): 87.7% (active)
growth inhibition [4, 7]: 99% (active)
growth inhibition [4, 8]: 98% (active)
growth inhibition ([4]; at 50.0 µM): 85.7% (active)
growth inhibition [5, 7]: 99% (active)
growth inhibition [5, 8]: 97% (active)
growth inhibition ([5]; at 50.0 µM): 84.2% (active)
growth inhibition [6, 7]: 99% (active)
growth inhibition [6, 8]: 96% (active)
growth inhibition ([6]; at 50.0 µM): 76.2% (active)

CC(C)C12C=C3CCC4C(C)(C(=O)O)CCCC4(C)C3(CC1)OO2 (stereo unspecified)
growth inhibition [1, 7]: 13%
growth inhibition [1, 8]: 90% (active)
growth inhibition ([1]; at 50.0 µM): 93.7% (active)
growth inhibition [2, 7]: -1%
growth inhibition [2, 8]: 95% (active)
growth inhibition ([2]; at 50.0 µM): 95% (active)
growth inhibition [3, 7]: 7%
growth inhibition [3, 8]: 90% (active)
growth inhibition ([3]; at 50.0 µM): 97.6% (active)
growth inhibition [4, 7]: -6%
growth inhibition [4, 8]: 94% (active)
growth inhibition ([4]; at 50.0 µM): 86.4% (active)
growth inhibition [5, 7]: -8%
growth inhibition [5, 8]: 91% (active)
growth inhibition ([5]; at 50.0 µM): 96.4% (active)
growth inhibition [6, 7]: 1%
growth inhibition [6, 8]: 95% (active)
growth inhibition ([6]; at 50.0 µM): 96.9% (active)

CN(C)[PH+](N(C)C)N(C)C.CN(C)[PH+](N(C)C)N(C)C.[C-]#[O+].[C-]#[O+].[C-]#[O+].[C-]#[O+].[C-]#[O+].[C-]#[O+].[Co].[Co].[Hg]
growth inhibition [1, 7]: 3%
growth inhibition [1, 8]: 16%
growth inhibition ([1]; at 50.0 µM): 98.2% (active)
growth inhibition [2, 7]: 3%
growth inhibition [2, 8]: 16%
growth inhibition ([2]; at 50.0 µM): 99.7% (active)
growth inhibition [3, 7]: 1%
growth inhibition [3, 8]: 9%
growth inhibition ([3]; at 50.0 µM): 99.6% (active)
growth inhibition [4, 7]: -3%
growth inhibition [4, 8]: 2%
growth inhibition ([4]; at 50.0 µM): 99.2% (active)
growth inhibition [5, 7]: 2%
growth inhibition [5, 8]: 13%
growth inhibition ([5]; at 50.0 µM): 99.5% (active)
growth inhibition [6, 7]: 5%
growth inhibition [6, 8]: 20%
growth inhibition ([6]; at 50.0 µM): 98.8% (active)

Cc1cc(CCN)c(C)c2c1sc1ccccc12
growth inhibition [1, 7]: 21%
growth inhibition [1, 8]: 99% (active)
growth inhibition ([1]; at 50.0 µM): 99.7% (active)
growth inhibition [2, 7]: 92% (active)
growth inhibition [2, 8]: 100% (active)
growth inhibition ([2]; at 50.0 µM): 94.3% (active)
growth inhibition [3, 7]: 89% (active)
growth inhibition [3, 8]: 100% (active)
growth inhibition ([3]; at 50.0 µM): 99.7% (active)
growth inhibition [4, 7]: 98% (active)
growth inhibition [4, 8]: 99% (active)
growth inhibition ([4]; at 50.0 µM): 89% (active)
growth inhibition [5, 7]: 97% (active)
growth inhibition [5, 8]: 99% (active)
growth inhibition ([5]; at 50.0 µM): 95.1% (active)
growth inhibition [6, 7]: 81% (active)
growth inhibition [6, 8]: 100% (active)
growth inhibition ([6]; at 50.0 µM): 99.7% (active)

O=[N+]([O-])c1ccc([N+](=O)[O-])c2nsnc12
growth inhibition [1, 7]: 98% (active)
growth inhibition [1, 8]: 97% (active)
growth inhibition ([1]; at 50.0 µM): 99.5% (active)
growth inhibition [2, 7]: 90% (active)
growth inhibition [2, 8]: 98% (active)
growth inhibition ([2]; at 50.0 µM): 99.5% (active)
growth inhibition [3, 7]: 48%
growth inhibition [3, 8]: 99% (active)
growth inhibition ([3]; at 50.0 µM): 99.3% (active)
growth inhibition [4, 7]: 77% (active)
growth inhibition [4, 8]: 98% (active)
growth inhibition ([4]; at 50.0 µM): 99.3% (active)
growth inhibition [5, 7]: 98% (active)
growth inhibition [5, 8]: 98% (active)
growth inhibition ([5]; at 50.0 µM): 99.2% (active)
growth inhibition [6, 7]: 79% (active)
growth inhibition [6, 8]: 97% (active)
growth inhibition ([6]; at 50.0 µM): 99% (active)

OC(c1ccccc1)(c1ccccc1)c1ccccn1
growth inhibition [1, 7]: -6%
growth inhibition [1, 8]: -9%
growth inhibition ([1]; at 50.0 µM): 4.55%
growth inhibition [2, 7]: -14%
growth inhibition [2, 8]: 2%
growth inhibition ([2]; at 50.0 µM): 53.4%
growth inhibition [3, 7]: -5%
growth inhibition [3, 8]: 5%
growth inhibition ([3]; at 50.0 µM): 9.4%
growth inhibition [4, 7]: -6%
growth inhibition [4, 8]: 5%
growth inhibition ([4]; at 50.0 µM): 2.7%
growth inhibition [5, 7]: -3%
growth inhibition [5, 8]: 3%
growth inhibition ([5]; at 50.0 µM): 13.8%
growth inhibition [6, 7]: -21%
growth inhibition [6, 8]: -5%
growth inhibition ([6]; at 50.0 µM): -6.2%
